Hits are enriched below; roughly 4% of the tested compounds scored in any of these assays.
CF NFkB block = cystic fibrosis NF-kB activation inhibition; 0.86% of 360,000 active; inhibition, % at 5 µM; KKLEB NF-kB-GFP reporter, PAF-induced, GFP fluorescence overnight; AID 588850;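 active means at least 50% inhibition at 5 µM, scaled per plate between neutral and stimulator controls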;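 further: PAF is a Pseudomonas aeruginosa culture filtrate used as stimulus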
Peg3 prom inh = reduces Peg3 promoter-driven luciferase expression in HeLa | HeLa PEG-Prom luciferase reporter, luminescence, overnight | inhibition, % at 20 µM | 1.7% of 360,000 active;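 active means inhibition of at least 50% at 20 µM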
HIF-2a inh = HIF-2a inhibition; inhibition, % at 18.8 µM; 786-0 RCC cells HIF-2a reporter, luciferase luminescence, overnight; 0.72% of 360,000 active;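 active means inhibition of the luminescence signal of 40% or more relative to plate controls, in a single-dose primary screen at 18.75 µM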
TWEAK Fn14 block = TWEAK-Fn14 signaling inhibition; TWEAK-stimulated Fn14 reporter cells, luciferase luminescence, 8 h; inhibition, % at 10 µM; 2% of 360,000 active; AID 1159606; in the data active means inhibition above about 50%
TROY NFkB inh = inhibitors of TROY-dependent NF-kB signaling; AID 1347056; 0.98% of 360,000 active; Q293 LMP1-TROYcd NF-kB luciferase reporter, 4 h; inhibition, % at 10 µM;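 active means compounds whose plate-normalised and pattern-corrected inhibition of the luciferase reporter signal at the single screening dose is 50% or more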
KKLEB tox = CF airway cell cytotoxicity counter-screen; KKLEB CF airway cells viability, ATPlite luminescence, overnight; hits give low values; cells stimulated with P. aeruginosa culture filtrate; 0.36% of 360,000 active; activity change (cytotoxicity), % at 5 µM; AID 602141;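 active means corrected activity change at or below -50% at 5 µM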
Each line names hits and unclear results; the compound was inactive in the other large screens.

CC1(c2ccccc2)CC(C)(C)N2C(=O)/C(=C3\SC(=S)NC3=O)c3cccc1c32 (centres undefined)	CF NFkB block 61, TWEAK Fn14 block 70, TROY NFkB inh 61
O=C(Nc1ccccc1)c1ccccc1OS(=O)(=O)c1ccccc1	none
CC1NC(=O)N(C)[C@@H]2NC(=O)N(C)C(c3ccc([N+](=O)[O-])cc3)[C@@H]12 (some centres undefined)	none
CC(C)NC(=O)N(C)C[C@H]1OCCCC[C@@H](C)Oc2ccc(NC(=O)C3CCCCC3)cc2C(=O)N([C@H](C)CO)C[C@@H]1C	none
Cc1c(N2C(=O)/C(=C\c3ccccc3O)SC2=S)c(=O)n(-c2ccccc2)n1C	none
COc1ccc(C(=O)/C=C/Nc2ccc(S(=O)(=O)Nc3cccc(C(C)=O)c3)cc2)cc1	TWEAK Fn14 block 79
COc1ccc(N=C2SC(CC(=O)Nc3cccc(Cl)c3)C(=O)N2Cc2ccco2)cc1 (centres undefined)	TWEAK Fn14 block 53.1
CC1(C)OC(=O)C(=NNc2ccccc2C(=O)O)C(=O)O1	none
CC12C=CC(=O)C=C1CCC1C2C(O)CC2(C)C1CCC2(O)C(=O)CO (centres undefined)	CF NFkB block 64
Cc1cc(NC(=O)C2C3C(=O)N(Cc4ccc(Cl)cc4)C(C(=O)NCc4ccccc4)C34C=CC2(C)O4)no1 (centres undefined)	none
COc1ccc(CNC(=O)Nc2nnc([C@@H]3C[C@H](O)[C@@H](CO)O3)s2)cc1	TWEAK Fn14 block 63
COc1ccccc1NS(=O)(=O)c1cc([N+](=O)[O-])ccc1N/N=C/c1c[nH]c2ccccc12	TWEAK Fn14 block 56, TROY NFkB inh 52
Cc1ccc(-c2noc(CN(C)C(=O)c3ccc(Br)o3)n2)cc1	none
Cc1cc(S(=O)(=O)Nc2c(C)nn(C)c2C)c(Cl)cc1Cl	none
CC(=O)NC1=C(Nc2ccc(N(C)C)cc2)C(=O)c2ccccc2C1=O	none
CN(C)c1ccc(NC(=O)c2cccc(C(=O)Nc3ccc(N(C)C)cc3)n2)cc1	TWEAK Fn14 block 50.6
Cc1cc(C)n(S(=O)(=O)c2ccc(Cl)cc2)n1	none
CCOC(=O)c1c(NC(=O)CNC2CCCCC2)sc(C)c1C	Peg3 prom inh 90
CCOc1ccc(C(=O)Nc2cccc(-c3nc4cccnc4o3)c2)cc1Cl	Peg3 prom inh 90
C=CCNc1nc(-c2sc(NC(C)=O)nc2C)cs1	none
Cc1cccc(-c2cc(C(=O)Nc3ccc4c(c3)OCCO4)c3ccccc3n2)c1	TWEAK Fn14 block 55
COc1ccc(N2CC(C(=O)N3CCc4ccccc43)CC2=O)cc1 (centres undefined)	none
CN(Cc1ccccc1)C(=O)NC1CCCCC1	none
CCN1CCN(c2ncnc3c2cnn3-c2ccc(C)cc2C)CC1	none
CC(OC(=O)/C=C/c1cccs1)C(=O)Nc1ccc(S(N)(=O)=O)cc1 (centres undefined)	none
Cc1ccc(S(=O)(=O)c2nc(-c3ccco3)oc2N2CCC(C)CC2)cc1	none
CCN(CC)S(=O)(=O)c1cccc(-c2nnc(SCc3nc4ccccc4s3)o2)c1	TROY NFkB inh 57
COC(=O)CSC1=C(C#N)C(=O)NC(c2ccccc2)S1 (centres undefined)	Peg3 prom inh 84
Cc1ccc(S(=O)(=O)Cc2ccc(C(=O)N3CCN(c4cc(C)ccc4C)CC3)o2)cc1	none
Cc1cccc2sc(NNC(=O)c3ccc(S(=O)(=O)N4CCc5ccccc5C4)cc3)nc12	Peg3 prom inh 60.5
Cc1cccc(-c2nnc(-c3ccc4ccccc4c3)o2)c1	TWEAK Fn14 block 55
COc1cccc(NC(=O)N2CCc3nc(Nc4ccc(C(C)C)cc4)ncc3C2)c1	TWEAK Fn14 block 75, TROY NFkB inh 71
C=CCNC(=O)/C(C#N)=C/c1c(N(Cc2ccccc2)Cc2ccccc2)nc2ccccn2c1=O	Peg3 prom inh 50.0
C=CCc1c(C)nc2cc(-c3ccc(C)cc3)[nH]n2c1=O	TWEAK Fn14 block 63
O=C(NC1CCCC1)c1cccc2c1C(=O)c1ccc(/C=C/c3ccccc3)cc1S2(=O)=O	none
CC1(C)Cc2ccccc2C(/C(=N\Nc2cccc(Cl)c2)C(N)=O)=N1	TWEAK Fn14 block 56
COC(=O)c1cccc(-c2ccc(C(c3c(C)[nH][nH]c3=O)c3c(C)[nH][nH]c3=O)o2)c1	TROY NFkB inh 82.3
COC(=O)c1ccc2nc(-c3ccc4c(c3)OCO4)cn2c1	TWEAK Fn14 block 89
O=C(O)COc1ccccc1/C=N/Nc1ccc(S(=O)(=O)N2CCOCC2)cc1[N+](=O)[O-]	Peg3 prom inh 68.0
COc1ccc(C2CC(=O)N(C)c3ccccc3S2)cc1 (centres undefined)	TWEAK Fn14 block 70, TROY NFkB inh 57
O=c1ccnc2n1COCS2	none
CCOc1ccc(NC(=O)CN(C)C(=O)c2ccncc2)cc1OCC	TWEAK Fn14 block 68
COc1ccc(-c2csc(NC(=O)c3ccccc3F)c2C(=O)O)cc1	none
C[C@@H]1CCCCO[C@H](CN(C)S(=O)(=O)c2cccs2)[C@H](C)CN([C@@H](C)CO)C(=O)c2cc(NC(=O)NC3CCCCC3)ccc2O1	none
CCOC(=O)c1ccc2c(c1)n(CC)c(/C=C/N(C)c1ccccc1)[n+]2CC	none
O=C(/C=C/c1ccc(S(=O)(=O)N2CCOCC2)cc1)N1CCN(c2ccccc2)CC1	Peg3 prom inh 66
COc1ccc(CNC(=O)CCSCc2cccc(F)c2)cc1	none
